The target in one test is DLAT. Description: pooled miR-30 sensor sort-seq; sequence = guide strand. The settings on record: shRNA.
For the sequence TTGCTGATTGGGATATCTGTGA, the sensor-assay potency score (higher = more potent) is -0.131.

TTTTTCTACAATGATACAGAGT came in with a sensor-assay potency score (higher = more potent) of -0.634.

With TTGTGTAAGATCAATCCCTTTC, the sensor-assay potency score (higher = more potent) is -0.362.

TTGCTAAAGAAACAACATCATT gave a sensor-assay potency score (higher = more potent) of -1.57.

For the sequence TATCTTATTAAGTTCTTTCCGT, the sensor-assay potency score (higher = more potent) is 0.0125.

TTGGTGATTCTACCATCTGGTC gave a sensor-assay potency score (higher = more potent) of -1.07.

TATCTGTGAAGACACCTGTAGG came in with a sensor-assay potency score (higher = more potent) of -1.1.

Take ATATCTGTGAAGACACCTGTAG: the sensor-assay potency score (higher = more potent) was -0.267.

As for TCTTTTTCTACAATGATACAGA, the sensor-assay potency score (higher = more potent) was -0.772.

TGATTTTGTCTTATAACTGTGT registered a sensor-assay potency score (higher = more potent) of 0.275.

TAGGTGTGATGAGTCCTGCAGG: the sensor-assay potency score (higher = more potent) was -0.602.

Take TAAGTCTCCTTCACTTAGCTTC: the sensor-assay potency score (higher = more potent) is -0.196.

Another test has as its target DLGAP2. The description is as above. The settings on record: shRNA.
TTTTTTTGAATGCTACAGCTGG: the sensor-assay potency score (higher = more potent) was -0.304.

Sequence TAGATCTCGATGCTGTCCGCGC came in with a sensor-assay potency score (higher = more potent) of -0.416.

In turn, TTGACGTCGTTGTTGCTCTTGG showed a sensor-assay potency score (higher = more potent) of 0.201.

Sequence TTGTTCGGAAACATCCCGGGAG yielded a sensor-assay potency score (higher = more potent) of 0.236.

With TTCAACTTCACTGAAGACGGAC, the sensor-assay potency score (higher = more potent) was -0.0753.

ATAGGTGCTGTCGCTGTCCAGG: the sensor-assay potency score (higher = more potent) is -0.97.

As for TAGCTGTGACTCCTTGTTCGGA, the sensor-assay potency score (higher = more potent) is -0.676.

In turn, TTGTCTGTCGGGCAGGTCCAGG returned a sensor-assay potency score (higher = more potent) of -1.29.

As to TTTACCGAGAATTTCCTCCGAG, the sensor-assay potency score (higher = more potent) is 0.34.

As for TAGAACGTTTAAAACGTCCGTG, the sensor-assay potency score (higher = more potent) was -0.169.

As for TCCTTGTTCGGAAACATCCCGG, the sensor-assay potency score (higher = more potent) was -1.01.

TTGTATATGAGACAGCTGCTGT: the sensor-assay potency score (higher = more potent) is -0.506.

The target of the next test is DMBX1. The description is as above. Particulars: shRNA.
TCTGGGTAGTGAGTCTTCTGGA: the sensor-assay potency score (higher = more potent) was -0.662.

In turn, TGGGTAGTGAGTCTTCTGGAAG came in with a sensor-assay potency score (higher = more potent) of -2.04.

Sequence TCACGCATCACCACATCTGGGT registered a sensor-assay potency score (higher = more potent) of 0.0309.

In turn, TGAACCACACCTGCACCCGGGC gave a sensor-assay potency score (higher = more potent) of -1.56.

For TGAGCCGTGAACGCTGTGCGGC, the sensor-assay potency score (higher = more potent) is -1.33.

In turn, TGACTGCTCAGACAGACTCAGG came in with a sensor-assay potency score (higher = more potent) of -1.97.

As to TTTTACTGTTCAGGGTAGCTGA, the sensor-assay potency score (higher = more potent) was -0.522.

TTCTTCCGGAACTTGGCCCGGC registered a sensor-assay potency score (higher = more potent) of -0.414.

Regarding TTCCTTCTGCAGGCTACGCTGC, the sensor-assay potency score (higher = more potent) is -1.18.

The sequence TTGTACATGGCGCTGAGTGAGT yielded a sensor-assay potency score (higher = more potent) of -0.81.

For TTGAACCACACCTGCACCCGGG, the sensor-assay potency score (higher = more potent) was -0.844.

For TTACTGTTCAGGGTAGCTGATG, the sensor-assay potency score (higher = more potent) was -1.25.

The target of a further test is DMKN. The test is described as above. The settings on record: shRNA.
Sequence TAGTTCTGATCGGCTCTGCCTG yielded a sensor-assay potency score (higher = more potent) of -0.576.

TTCTGTTTGAAATCCTCCCAGA registered a sensor-assay potency score (higher = more potent) of -0.45.

TTCCTCTCCGCTCTGCAGGGGG returned a sensor-assay potency score (higher = more potent) of -0.64.

TTGTTGTTGTCACCATTGCTGC showed a sensor-assay potency score (higher = more potent) of -0.932.

Values taken from the OligoGym collection.
Note: reference of the scale not given here.
